# Test results taken from PMC7862700, “An all-to-all approach to the identification of sequence-specific readers for epigenetic DNA modifications on cytosine”.
# What was measured:
# Experiment in all cases: DAPPL (digital affinity profiling via proximity ligation, sequencing); 10 mM Tris-HCl pH 7.5, 50 mM NaCl, 1 mM DTT, 4% glycerol, room temperature, 30 min; GST-TFs on glutathione beads, 16-mer random dsDNA library, 0.1% formaldehyde crosslink after washing; high values mean tight binding
# Details in all cases: protein: recombinant; tags: N-terminal GST; dsDNA, one strand shown
# ELF4 = ELF4 (Homo sapiens, UniProt Q99607 1-663)
# How it was run: (§1)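 Pools were built from human transcription factors expressed in yeast as GST fusions, captured on glutathione beads and DNA-barcoded, along with a tag-only sample. Incubation with 200 nmole of a 16-mer random double-stranded DNA library lasted 30 min at room temperature in Tris/NaCl/DTT/glycerol buffer, and was followed by washing, 0.1% formaldehyde crosslinking, proximity ligation, PCR amplification and Illumina NextSeq500 sequencing. Binding signal is the quotient of each hexamer's read frequency for a factor and its frequency for the tag-only sample.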
# ETV2 = target: T1, ETV2 (Homo sapiens, UniProt O00321 1-342)
# T1 sequence: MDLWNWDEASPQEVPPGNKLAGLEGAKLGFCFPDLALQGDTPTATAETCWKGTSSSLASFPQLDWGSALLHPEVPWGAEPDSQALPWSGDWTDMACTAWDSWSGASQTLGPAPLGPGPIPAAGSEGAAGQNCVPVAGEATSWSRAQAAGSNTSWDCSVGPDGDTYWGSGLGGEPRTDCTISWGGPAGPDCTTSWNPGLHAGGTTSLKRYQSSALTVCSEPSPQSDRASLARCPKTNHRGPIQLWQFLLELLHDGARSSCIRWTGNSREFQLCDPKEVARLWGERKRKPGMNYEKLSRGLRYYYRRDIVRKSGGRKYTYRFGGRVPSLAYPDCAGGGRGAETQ
# How it was run: as §1
# ELF3 = target: T2, ELF3 (Homo sapiens, UniProt P78545 1-371)
# T2 sequence: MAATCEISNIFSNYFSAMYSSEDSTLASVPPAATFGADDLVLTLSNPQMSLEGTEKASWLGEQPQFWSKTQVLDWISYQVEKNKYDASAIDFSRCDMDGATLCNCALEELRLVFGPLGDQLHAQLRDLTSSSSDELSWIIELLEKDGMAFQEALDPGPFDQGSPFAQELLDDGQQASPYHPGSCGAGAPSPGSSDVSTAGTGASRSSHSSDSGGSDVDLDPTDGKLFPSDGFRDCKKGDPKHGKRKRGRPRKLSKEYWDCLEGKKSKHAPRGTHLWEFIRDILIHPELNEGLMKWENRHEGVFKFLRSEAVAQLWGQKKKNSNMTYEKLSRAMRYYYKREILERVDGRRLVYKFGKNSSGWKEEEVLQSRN
# How it was run: as §1
# ETV1 = ETV1 (Homo sapiens, UniProt P50549 1-477)
# How it was run: as §1
# ERF = target: T3, ERF (Homo sapiens, UniProt P50548 1-548)
# T3 sequence: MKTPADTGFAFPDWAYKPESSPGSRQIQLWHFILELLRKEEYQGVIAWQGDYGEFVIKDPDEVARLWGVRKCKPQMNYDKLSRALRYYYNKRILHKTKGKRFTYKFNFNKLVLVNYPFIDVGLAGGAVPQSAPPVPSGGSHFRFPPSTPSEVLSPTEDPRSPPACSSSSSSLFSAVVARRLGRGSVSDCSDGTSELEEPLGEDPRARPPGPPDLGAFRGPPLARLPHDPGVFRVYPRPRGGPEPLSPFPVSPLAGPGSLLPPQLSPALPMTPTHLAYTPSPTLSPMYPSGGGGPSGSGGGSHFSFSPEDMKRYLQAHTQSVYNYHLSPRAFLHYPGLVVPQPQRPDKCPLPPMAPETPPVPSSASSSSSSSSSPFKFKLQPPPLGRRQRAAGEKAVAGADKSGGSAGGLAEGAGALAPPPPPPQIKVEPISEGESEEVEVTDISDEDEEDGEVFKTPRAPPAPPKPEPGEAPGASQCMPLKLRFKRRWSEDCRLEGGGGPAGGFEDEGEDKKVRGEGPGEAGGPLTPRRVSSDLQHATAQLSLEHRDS
# How it was run: as §1
# ETV3L = target: T4, ETV3L (Homo sapiens, UniProt Q6ZN32 1-361)
# T4 sequence: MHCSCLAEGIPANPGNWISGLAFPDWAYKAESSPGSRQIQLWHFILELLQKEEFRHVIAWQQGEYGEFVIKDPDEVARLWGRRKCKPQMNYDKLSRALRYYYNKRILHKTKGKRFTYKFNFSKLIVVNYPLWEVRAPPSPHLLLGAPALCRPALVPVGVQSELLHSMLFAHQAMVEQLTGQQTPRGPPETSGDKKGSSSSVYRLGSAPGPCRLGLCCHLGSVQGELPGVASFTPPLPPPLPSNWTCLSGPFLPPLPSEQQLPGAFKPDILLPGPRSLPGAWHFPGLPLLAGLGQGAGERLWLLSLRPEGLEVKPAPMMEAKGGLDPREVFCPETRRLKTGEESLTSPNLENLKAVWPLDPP
# How it was run: as §1
# ETS2 = target: T5, ETS2 (Homo sapiens, UniProt P15036 1-469)
# T5 sequence: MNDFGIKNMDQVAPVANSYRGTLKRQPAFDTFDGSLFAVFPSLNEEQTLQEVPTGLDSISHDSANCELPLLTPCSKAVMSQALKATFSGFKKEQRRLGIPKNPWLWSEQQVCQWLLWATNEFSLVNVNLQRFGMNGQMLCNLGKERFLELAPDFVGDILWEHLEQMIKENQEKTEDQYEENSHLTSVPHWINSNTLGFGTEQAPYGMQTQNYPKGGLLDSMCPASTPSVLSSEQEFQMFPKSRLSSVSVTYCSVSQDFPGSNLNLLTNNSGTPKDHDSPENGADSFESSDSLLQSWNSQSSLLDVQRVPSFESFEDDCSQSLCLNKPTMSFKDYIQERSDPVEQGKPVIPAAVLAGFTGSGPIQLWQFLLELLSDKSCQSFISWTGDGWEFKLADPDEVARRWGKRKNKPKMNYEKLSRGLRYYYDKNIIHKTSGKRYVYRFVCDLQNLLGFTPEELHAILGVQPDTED
# How it was run: as §1
# ETV7 = target: T6, ETV7 (Homo sapiens, UniProt Q9Y603 1-341)
# T6 sequence: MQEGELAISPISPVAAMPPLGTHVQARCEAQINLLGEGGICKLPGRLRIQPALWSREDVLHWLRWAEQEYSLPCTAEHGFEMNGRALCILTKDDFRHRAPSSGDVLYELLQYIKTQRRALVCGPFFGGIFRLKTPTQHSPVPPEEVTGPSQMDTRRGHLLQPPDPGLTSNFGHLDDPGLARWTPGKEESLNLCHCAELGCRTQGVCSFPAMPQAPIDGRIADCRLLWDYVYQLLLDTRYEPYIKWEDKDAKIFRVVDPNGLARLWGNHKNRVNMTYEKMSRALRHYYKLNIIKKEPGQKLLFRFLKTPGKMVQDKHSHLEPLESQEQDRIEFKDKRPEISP
# How it was run: as §1
# ETV3 = target: T7, ETV3 (Homo sapiens, UniProt P41162-2 1-143)
# T7 sequence: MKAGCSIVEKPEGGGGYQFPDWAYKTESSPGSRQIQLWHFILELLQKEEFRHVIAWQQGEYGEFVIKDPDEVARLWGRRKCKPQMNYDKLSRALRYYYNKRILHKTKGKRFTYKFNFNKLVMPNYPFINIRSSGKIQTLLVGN
# How it was run: as §1
# ETV6 = ETV6 (Homo sapiens, UniProt P41212 1-452)
# How it was run: as §1
# ETV6, sequence (P41212 whole entry): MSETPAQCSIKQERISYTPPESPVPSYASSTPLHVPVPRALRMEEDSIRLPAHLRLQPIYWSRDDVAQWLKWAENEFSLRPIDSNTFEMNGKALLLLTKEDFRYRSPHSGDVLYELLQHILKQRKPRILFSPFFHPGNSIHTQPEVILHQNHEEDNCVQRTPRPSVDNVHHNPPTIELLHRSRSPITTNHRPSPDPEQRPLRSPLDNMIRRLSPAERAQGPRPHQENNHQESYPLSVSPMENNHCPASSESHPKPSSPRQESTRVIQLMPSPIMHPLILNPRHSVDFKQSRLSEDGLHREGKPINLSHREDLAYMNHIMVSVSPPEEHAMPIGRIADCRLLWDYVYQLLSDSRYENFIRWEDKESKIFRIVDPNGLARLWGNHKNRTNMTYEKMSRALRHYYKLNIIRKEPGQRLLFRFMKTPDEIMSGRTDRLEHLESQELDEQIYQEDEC
# ETV1, sequence (P50549 whole entry): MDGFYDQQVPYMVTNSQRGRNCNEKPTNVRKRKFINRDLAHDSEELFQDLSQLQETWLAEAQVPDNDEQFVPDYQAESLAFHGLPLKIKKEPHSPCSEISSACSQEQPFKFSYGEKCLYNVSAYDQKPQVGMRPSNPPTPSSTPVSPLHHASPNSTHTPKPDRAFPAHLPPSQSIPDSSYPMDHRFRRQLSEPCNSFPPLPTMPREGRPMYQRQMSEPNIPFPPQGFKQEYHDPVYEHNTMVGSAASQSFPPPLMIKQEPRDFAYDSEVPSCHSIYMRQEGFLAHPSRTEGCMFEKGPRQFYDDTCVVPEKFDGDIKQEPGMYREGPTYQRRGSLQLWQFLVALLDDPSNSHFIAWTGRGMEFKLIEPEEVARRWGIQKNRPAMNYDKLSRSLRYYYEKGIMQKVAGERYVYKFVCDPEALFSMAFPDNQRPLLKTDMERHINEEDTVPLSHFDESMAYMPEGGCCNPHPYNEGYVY
# ELF4, sequence (Q99607 whole entry, the tested form may be a part): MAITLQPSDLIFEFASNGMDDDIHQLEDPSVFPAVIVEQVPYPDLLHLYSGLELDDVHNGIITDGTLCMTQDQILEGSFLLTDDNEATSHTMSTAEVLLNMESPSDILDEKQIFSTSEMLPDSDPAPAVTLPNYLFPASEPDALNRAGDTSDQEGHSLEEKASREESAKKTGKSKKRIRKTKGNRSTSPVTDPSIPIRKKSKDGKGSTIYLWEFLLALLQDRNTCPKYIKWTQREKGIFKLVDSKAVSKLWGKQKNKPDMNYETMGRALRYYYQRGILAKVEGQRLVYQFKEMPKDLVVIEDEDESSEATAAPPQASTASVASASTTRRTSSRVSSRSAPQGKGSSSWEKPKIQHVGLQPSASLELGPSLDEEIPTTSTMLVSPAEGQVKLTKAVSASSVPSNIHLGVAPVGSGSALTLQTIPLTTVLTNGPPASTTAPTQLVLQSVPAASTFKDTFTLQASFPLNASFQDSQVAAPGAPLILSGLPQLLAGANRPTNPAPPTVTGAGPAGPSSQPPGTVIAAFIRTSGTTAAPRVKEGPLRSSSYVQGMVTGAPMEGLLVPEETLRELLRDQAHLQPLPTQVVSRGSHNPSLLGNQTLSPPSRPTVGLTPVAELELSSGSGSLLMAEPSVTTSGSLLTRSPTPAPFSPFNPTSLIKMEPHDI
sequence,measurement,setting,value
CGTCGC,binding signal,ELF4,"1.06 fold enrichment (6-mer frequency, TF over GST control)"
same,binding signal,ETV2,"1.2 fold enrichment (6-mer frequency, TF over GST control)"
same,binding signal,ELF3,"1.1 fold enrichment (6-mer frequency, TF over GST control)"
same,binding signal,ETV1,"1.3 fold enrichment (6-mer frequency, TF over GST control)"
same,binding signal,ERF,"1.3 fold enrichment (6-mer frequency, TF over GST control)"
same,binding signal,ETV3L,"1.13 fold enrichment (6-mer frequency, TF over GST control)"
same,binding signal,ETS2,"1.14 fold enrichment (6-mer frequency, TF over GST control)"
same,binding signal,ETV7,"1.23 fold enrichment (6-mer frequency, TF over GST control)"
same,binding signal,ETV3,"1.2 fold enrichment (6-mer frequency, TF over GST control)"
same,binding signal,ETV6,"1.2 fold enrichment (6-mer frequency, TF over GST control)"
